Bioassay records (PubChem BioAssay)
ST2 inh: inhibitors of human ST2 (IL1RL1) binding to IL-33; Q01638; AlphaLISA ST2-Fc/biotin-IL-33 interaction, 1 h; inhibition, % for hits at 17 µM; 78,000 tested, 2.3% active; in the data active means inhibition above about 30%
Target sequence (Q01638 whole entry, looked up): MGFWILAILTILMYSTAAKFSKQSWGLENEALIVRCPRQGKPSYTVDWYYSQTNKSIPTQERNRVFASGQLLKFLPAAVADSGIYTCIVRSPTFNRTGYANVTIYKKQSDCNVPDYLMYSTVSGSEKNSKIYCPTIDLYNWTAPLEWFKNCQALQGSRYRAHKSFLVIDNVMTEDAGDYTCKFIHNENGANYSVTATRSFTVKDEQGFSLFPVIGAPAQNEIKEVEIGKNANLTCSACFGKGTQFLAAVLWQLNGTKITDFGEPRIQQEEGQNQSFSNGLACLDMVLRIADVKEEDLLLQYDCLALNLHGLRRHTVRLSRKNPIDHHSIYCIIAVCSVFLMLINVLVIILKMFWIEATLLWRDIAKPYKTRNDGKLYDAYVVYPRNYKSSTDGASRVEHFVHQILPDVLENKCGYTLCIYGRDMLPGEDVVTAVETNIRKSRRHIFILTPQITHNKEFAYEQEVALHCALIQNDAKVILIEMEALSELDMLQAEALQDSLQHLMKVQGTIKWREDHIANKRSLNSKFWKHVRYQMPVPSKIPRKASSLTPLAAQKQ
A number is an active result; – = inactive; ! = a repeat was not active. Only a selection was taken, and hits are over-represented in it overall.

SMILES	ST2 inh
COc1cc(-c2cnc(N)c(C)c2)cc(OC)c1OC	–
Cn1c(=O)c2c(nc(SCC(=O)O)n2Cc2cc3c(cc2Cl)OCO3)n(C)c1=O	37%
CCOc1ccc(/C=N\OC(=O)c2cccc([N+](=O)[O-])c2)cc1	–
CC(C)Cc1cc(C(=O)Nc2sc3c(c2C(N)=O)CCCC3)no1	–
O=C(CCN1CCCO1)N1CCC(c2n[nH]c(=O)n2-c2ccccc2)CC1	–
CCC(C)N=Cc1c(NCCO)nc2c(C)cccn2c1=O (configuration not stated)	–
O=C(CC[C@@H]1CNC(=O)[C@@H]2C[C@H](NC(=S)Nc3ccc(Cl)cc3)CN12)NC1CC1	–
CCCOc1ccc2oc(=O)c3c(c2c1)CCCN3C(=O)CN(C)C1CCCCC1	–
COc1ccccc1NC(=O)c1cc2ccccc2oc1=Nc1ccc(F)cc1	–
CCOc1ccccc1NC(=O)CN(C)S(=O)(=O)c1ccc(Br)cc1	–
O=C1C(=Cc2cccn2-c2ccccc2)C(=O)c2ccccc21	31.0%
O=C1S/C(=C\c2c(NCC3CCCO3)nc3ccccn3c2=O)C(=O)N1Cc1ccccc1 (configuration not stated)	–
Cc1ccc(-c2csc(NC(=O)c3cc(=O)c4ccccc4o3)n2)cc1C	–
O=S(=O)(Cc1noc([C@@H]2C[C@@H](O)CN2Cc2cc3ccccc3o2)n1)c1ccc(F)cc1	–
CSc1ccc(CN2CCN(c3ncccn3)CC2)cc1	–
CC(C)c1noc([C@@H]2C[C@@H](O)CN2Cc2cc3ccccc3o2)n1	38.0%
O=C(CC[C@@H]1CNC(=O)[C@@H]2C[C@H](NC(=S)NCCN3CCOCC3)CN12)NCc1ccccc1	31%
CCCC(O)=C1C(=O)CC(C)(C)CC1=Nc1ccc(OC)cc1	–
O=C1c2cccc([N+](=O)[O-])c2C(=O)N1C1C(=O)N(c2ccc(Cl)cc2)C1c1ccc(F)cc1 (configuration not stated)	41.0%
COCCN(CC1CCCN(C2Cc3ccccc3C2)C1)C(=O)Cc1[nH]nc2ccccc12 (configuration not stated)	–
Cc1ccccc1CC1SC(=Nc2ccccc2)NC1=O (configuration not stated)	–
CC1=C(n2nnc3ccccc32)C(c2ccccc2)C(C#N)=C(N)O1 (configuration not stated)	–
CSc1nnc2c(n1)OC(c1ccncc1)Nc1ccc(Br)cc1-2 (configuration not stated)	–
O=C(COc1ccccc1)N1CCN(S(=O)(=O)c2ccc([N+](=O)[O-])cc2)CC1	–
Cc1nnc(-c2cccc(NC(=O)C3CCN(C(=O)C4CCCCO4)CC3)c2)s1 (configuration not stated)	–
SMILES	ST2 inh
COc1ccc(CNC(=O)C[C@@H]2O[C@H](CNC(=O)Nc3ccc(C)cc3)[C@@H](O)[C@H]2O)cc1	–
Cc1ccc(S(=O)(=O)C2(C(=O)NCc3cccs3)CC2)cc1	–
CCOc1ccc(C2Nc3ccccc3NC3=C2C(=O)CCC3)cc1 (configuration not stated)	–
N#Cc1ccc([N+](=O)[O-])cc1C#N	–
CC1CCCN(C(=O)CSc2nnc(-c3ccc(Cl)s3)o2)C1 (configuration not stated)	–
CC(=O)C1=NN(c2ccccc2)C2C(=O)N(c3ccc(C)cc3)C(=O)C12 (configuration not stated)	–
COc1ccc(Nc2cc(C)nc(Nc3ccc(NC(=O)CC4CCCC4)cc3)n2)cc1	30%
Cc1ccc(N2CC(NC(=O)Cc3ccc(Cl)cc3)CC2=O)cc1 (configuration not stated)	–
C=CCn1c(=O)/c(=C2/Sc3ccccc3N2C)s/c1=C1/C(=O)N(C2CCCCC2)N=C1C	–
CCc1cc2c(=O)c(-c3ccc(Cl)cc3)coc2cc1O	–
O=C(N1CCCCC1)[n+]1ccc(N2CCOCC2)cc1	–
CC(=O)N(CN1C(=O)c2ccc(Br)cc2C1=O)c1ccc(OCc2ccccc2)cc1	–
Cc1ccc(CN2CC34C=CC(O3)C(C(=O)NCc3ccc(F)cc3)C4C2=O)cc1 (configuration not stated)	–
Cc1cccc2oc(-c3cccc(N=Cc4cc([N+](=O)[O-])cc([N+](=O)[O-])c4O)c3)nc12	–
O=C(/C=C/c1ccccc1)CC(O)CCc1ccccc1 (configuration not stated)	–
N#C/C(=C\c1cccc(Br)c1)c1nc2ccccc2[nH]1	–
Cc1ccc(S(=O)(=O)C2(C(=O)N3CCCCC3)CC2)cc1	–
O=S(=O)(c1ccccc1)c1nc(-c2ccc(Cl)cc2)oc1NCc1ccco1	–
O=C(Nc1cccc(Cl)c1)c1ccc([N+](=O)[O-])cc1	–
O=C(c1n[nH]c2c1CCC2)N1CCc2c(c(C(=O)N3CCOCC3)nn2CCCc2ccccc2)C1	–
CC(C)(C)C(=O)NCc1nc2ccccc2[nH]1	–
Oc1ccccc1C=Nc1ccccc1-c1nnc2n1CCCCC2	–
COc1ccccc1/C=C1/SC(=Nc2ccccc2Cl)NC1=O	33%
Cc1cc(C)cc(S(=O)(=O)N2CCC3(CCNCC3)C2)c1	–
N#Cc1nc(-c2ccc(Cl)cc2)oc1NCc1ccco1	35%!
SMILES	ST2 inh
CN(C)c1nc2c(c(-c3ccccc3CN3CCOCC3)n1)CCCC2	–
CSc1nc2c(c(=O)[nH]1)C(c1ccc(C(C)C)cc1)C1=C(CC(C)(C)CC1=O)N2 (configuration not stated)	–
Cc1cc(OCc2nc3ccccc3[nH]2)ccc1C(C)C	–
CC1(C)C(=O)OC(c2ccccc2[N+](=O)[O-])C(C)(C)C1=O (configuration not stated)	–
CC(=O)c1ccccc1-c1ccc2ccccc2n1	–
COC(=O)c1c(NC(=O)CSc2nccn2C)sc2c1CCC(C(C)(C)C)C2 (configuration not stated)	35.0%
CCC(Sc1nc2c(cc1C#N)CCCCC2)C(=O)Nc1cc(C)on1 (configuration not stated)	30.0%
CC(C)(C)C(=O)/C=C(N)\C=C\c1ccccc1	37%
O=[N+]([O-])c1ccc(NC(c2ccccn2)c2ccc3cccnc3c2O)cc1 (configuration not stated)	31%
O=c1oc2ccccc2cc1-c1nc(-c2cccs2)cs1	51.0%
COc1cccc(C=Nc2ccc(S(=O)(=O)Nc3ccccn3)cc2)c1	–
N#Cc1cccc(NC(=O)N[C@H]2[C@H](O)[C@@H](N3CCCC3)[C@@H]3OC[C@H]2O3)c1	–
O=C1CC(c2ccc(F)c(Br)c2)c2ccc3ccccc3c2N1 (configuration not stated)	–
Cn1c(=O)[nH]c(=O)c2c1nc(NCc1ccccc1)n2Cc1ccc(Cl)cc1	–
O=C(Nc1cccc(N2CCCS2(=O)=O)c1)c1ccc(Br)o1	–
CCc1cnc(N2CCC(Cc3nnc(SC)n3C)CC2)nc1	–
COc1ccc(C[C@@H]2NC(=O)[C@@H]3C[C@@H](NC(=O)Nc4cccc(SC)c4)CCN3C2=O)cc1	33%
O=C(Nc1ccc(=O)n2c1[C@@H]1C[C@@H](CN(C(=O)COc3ccccc3)C1)C2)c1ccccn1	–
Cc1nc2sccn2c1C(=O)N1[C@H]2CCNC[C@@H]1CC2	–
CCN(CC)CCNC(=O)c1ccc2c(Cl)c3c(nc2c1)CCCC3	–
O=C1c2ccccc2C(=O)C1c1ccccn1	–
COc1ccc(C2=NN(CN3C(=O)C(=O)c4ccccc43)C(c3ccc(C)cc3)C2)cc1 (configuration not stated)	43.0%
